Results as given in the supplement of paper PMC3334620.
In all, about 33,000 sequences were measured (“E-score (-0.5 to 0.5)”: median about -0.011, highest 2% from about 0.28 on). The sample as a whole holds a higher share of the highest values than the screen did.

Biological target: T1, Gcr1 (UniProt P07261)
T1 sequence: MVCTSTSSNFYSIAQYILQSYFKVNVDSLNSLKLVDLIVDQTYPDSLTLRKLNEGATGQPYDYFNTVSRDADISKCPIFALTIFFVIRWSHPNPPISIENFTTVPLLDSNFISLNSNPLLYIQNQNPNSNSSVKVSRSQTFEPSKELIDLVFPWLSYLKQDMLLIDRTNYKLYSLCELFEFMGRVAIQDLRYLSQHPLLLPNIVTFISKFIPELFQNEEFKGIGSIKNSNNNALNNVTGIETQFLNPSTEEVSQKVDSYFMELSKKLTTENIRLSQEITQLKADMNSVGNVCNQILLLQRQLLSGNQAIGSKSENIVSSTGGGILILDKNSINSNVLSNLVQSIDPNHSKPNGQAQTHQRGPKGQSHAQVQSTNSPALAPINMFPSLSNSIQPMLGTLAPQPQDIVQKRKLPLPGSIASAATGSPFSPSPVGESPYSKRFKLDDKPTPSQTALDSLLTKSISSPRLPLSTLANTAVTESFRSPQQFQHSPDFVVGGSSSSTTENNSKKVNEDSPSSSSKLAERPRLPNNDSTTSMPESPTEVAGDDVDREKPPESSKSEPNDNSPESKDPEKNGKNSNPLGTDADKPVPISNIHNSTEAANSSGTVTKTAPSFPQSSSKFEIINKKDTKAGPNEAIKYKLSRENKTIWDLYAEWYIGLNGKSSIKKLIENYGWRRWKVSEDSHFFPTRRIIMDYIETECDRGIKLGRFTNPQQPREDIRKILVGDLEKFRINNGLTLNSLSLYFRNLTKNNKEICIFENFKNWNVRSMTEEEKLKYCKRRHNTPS
Assay: PBM E-score (8-mer binding enrichment) (E-score (-0.5 to 0.5)); higher = stronger / more preferred TF binding
Details: protein concentration: 100 nM; construct: GST-full length
Experimental: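 Universal 'all 10-mer' protein binding microarrays (Agilent AMADID 015681) probed with GST-tagged S. cerevisiae TFs (full-length or DBD) made by in vitro transcription/translation (PURExpress), about 100-200 nM. Bound TF was detected with fluorescent anti-GST. Each ungapped 8-mer (which stands for itself and its reverse complement) is scored by the PBM enrichment score (E-score), a modified Wilcoxon-Mann-Whitney statistic from -0.5 to +0.5, computed with the Universal PBM Analysis Suite. Scale: above 0.35 generally sequence-specific binding.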

Sequence	PBM E-score
CTCTTTAA	-0.101
ACGGATGC	0.183
AAGAGGAG	-0.0404
CGGGATCC	0.371
CCTGGAAG	0.0765
AGGCTTCG	0.00576
GACTGGCA	-0.0492
AACCAGTA	0.315
CCTTCCAA	-0.0431
GGCTCGCA	-0.137
CGCCGCGC	0.137
AATTTGTC	-0.00767
GACGCCCC	0.0383
CGTAGAAG	0.275
CGTATCTA	0.0661
CCCGATGC	-0.124
ATAGAGAA	-0.111
AAGGAACC	0.285
CGATGCCC	0.0343
ACTAAATC	0.0396
GGGGTTTA	-0.117
AGAGGATG	0.315
AACAATCC	-0.0423
CCGCGAGC	-0.0368
AATACAAG	0.293

Sequence	PBM E-score
CTGCGCCA	-0.135
AATTTGAG	0.137
GAGCGTCC	0.384
GCTGGTAA	0.122
AAGCACCG	0.0663
AATTACAT	0.0891
CAAGATTC	0.122
CCAATACC	0.205
CCTGCCTA	0.00507
GCTTCCCC	0.341
CGGAACCC	0.348
GCTCGAGC	0.321
ATGGCGCG	0.116
GCTGGTCA	-0.151
AGCGTCCC	0.347
CTGCACAG	-0.0453
CAGGAACG	0.118
AACTAAAT	0.123
TCGTATAA	0.286
CGACCCCC	-0.203
GCCAAGAA	0.124
AAGTCTCG	-0.336
ATGCTAGG	-0.0494
AGTGGTGC	0.305
ATAGTGGC	0.32

Sequence	PBM E-score
CGCACCCA	0.236
AATTTGGA	0.263
AAGTTGCG	0.211
AGGCGTCG	-0.0284
ATTCCTGC	0.048
CGCACCTA	0.0792
ACAGGAAC	0.144
AGAAGCTG	0.348
ACATCCTA	0.166
AGACGCTG	0.254
CAGGAAGC	0.434
AGGCGCAT	0.0287
CGCTGCCA	0.185
GGTATCTA	0.292
GTAGCTAA	-0.0197
CGGATCGC	-0.0306
GAAGCTGA	0.322
GATCTGAA	-0.0028
TTTCCAAA	0.178
ACTTCATG	0.0318
GCTTGGAA	-0.114
ACACTATC	-0.0774
AACTGTGC	-0.181
GCCGCAGC	0.0591
ATGGAACC	0.294

Sequence	PBM E-score
GCTTCAAA	0.192
CGGAGCCA	0.282
ACCGGAGG	-0.09
CGGATTCC	0.463
GTCCACTA	0.334
GCTTTGGA	0.0838
AGCCCCGA	-0.108
CGACTGGA	0.316
AGAAGTTA	0.0491
GGTGCCGA	0.285
CATAGGCA	0.0323
TATTGCCA	0.00643
AATGCTAC	-0.0602
CAGCAACC	0.287
AGAGGGAA	-0.176
AGGTTTTC	0.0618
CGCCAATA	0.144
CGCAGCCC	0.324
AATGTGAT	-0.0732
GACGGCGC	-0.0687
GACTGGAA	0.325
CAAGCCCA	-0.244
CAGTGGAA	0.244
ACATATCA	0.129
AATTTTGG	0.287

Sequence	PBM E-score
ACGGTGTC	-0.168
GACCCCCC	-0.241
CGAAAGGC	0.0349
ACAGGGAC	0.107
GCGTCCTA	0.43
ATTGAAGA	0.0516
ATCGGGAC	0.0526
AGGCTGCG	0.138
AGGCACCG	0.04
AAGTAGAA	0.0726
ACATACTG	0.0904
AGGAATCA	0.144
ACGGCGTC	0.243
CGCCGCAG	0.103
GCGCCCTA	0.319
GGCAACCA	0.374
GTTCCAAC	0.0801
CGGGGTGC	0.226
ATCGCCGG	0.123
AGTAACCG	0.184
AACTGGAC	0.198
ATTTGCAC	0.0134
AGCCATGC	-0.346
AGGGATCA	-0.054
AGCTTCTG	0.245

Sequence	PBM E-score
TACCACTA	0.365
CCAAAATC	0.136
ACGCTGAT	-0.0742
TCAGCTAA	-0.225
GGATGCCA	0.454
AATAGATC	-0.0063
ACGTCCCA	-0.153
CGTGGAAA	0.0989
CCACTAGA	0.235
CCTGGATC	-0.00306
AATTCCAG	0.274
ACCGAATA	-0.0481
GGCGTCTA	0.342
TACAGATA	-0.0799
GTTTGGAA	0.202
GCTATTTA	-0.162
GCCTGTGA	0.0496
GCCAGCCC	-0.0556
CCCCTGAA	0.0139
AAGCATCC	0.404
CGCCGGGC	-0.0527
GAGTTGCA	-0.0956
GTCCACAA	0.224
ATCCTGAC	0.163
AGACATTA	-0.0316

Sequence	PBM E-score
GAGCCGTA	0.0183
CGGAACCA	0.114
CGTGCCCA	0.0649
ATGGATTC	0.272
ACGCCTCA	-0.137
CTGTTGGA	0.103
CATGCGGC	-0.0307
CTTCCGAC	-0.00712
AAAAGCCC	-0.194
GTCCAAGA	0.149
CCTTTTCA	-0.164
CAATGGCA	-0.159
ATTGCGGG	-0.0146
CGGAATTC	0.242
AGGATCCA	0.263
GCCAAAAC	0.128
CCCATCAC	-0.136
GCTACCAC	0.323
CAAGTTCG	-0.0211
GAGTACCC	-0.0644
AAGGGCTA	-0.138
GGTGAGGA	-0.0681
GCTTCTTA	0.338
TAAACCGA	-0.235
CGTTCATA	-0.0211

Sequence	PBM E-score
AGGCCTAG	-0.214
AAAAATTC	0.0187
TCCTGGAA	0.162
ATAAGCTG	0.15
TGCAGCCA	0.00515
CGAAGTTA	0.0921
AAATGGAA	0.239
ACCCACTG	0.147
GCCAAAAA	0.288
TAGAGGAA	0.396
ATGGACGC	0.262
CGCATCGC	-0.0699
CGGCGTGC	-0.094
GAGAGTGA	-0.261
GATCTCAC	-0.257
GCCAGCCA	-0.0514
ACGCCATG	-0.0676
ACTGGATG	0.326
CAATTTGG	0.222
ACCTGTAT	0.322
CGGGATTC	0.39
TACCCGGA	-0.0492
CAATTAGC	-0.0933
GACGCCCA	0.427
CGGAGTAC	-0.243

Sequence	PBM E-score
AGCTTCTA	0.297
CTAGACGC	0.0428
CCACGCCG	-0.106
CTCCGATC	-0.00026
CGGGCACA	-0.0928
CCTTAAAG	0.0175
AGGGTGCC	0.39
CGCCGACG	0.0121
AGCATCAC	0.00094
AAAGCTGA	0.113
AGGCGCCT	0.321
CTAGGAAC	0.149
CGTCGGTA	-0.15
CGTATAAA	0.32
GGGCGAGA	-0.0433
TCGTCCCA	-0.0947
AGGGAGCC	0.296
GGTGGTCA	-0.132
CGATCTTA	-0.045
AATAAGAT	0.0233
GGCGTCCA	0.436
AGGAACCG	0.139
CGCACCCG	0.0194
AGAGCAGG	0.0116
AGGTAGCC	0.238

Sequence	PBM E-score
AACGCTCC	-0.276
ATCCAAAG	0.189
TCACCCAA	-0.00294
ACAGGATA	0.177
GCTTCCAC	0.42
AGCGTCTA	0.307
CCCGGGGC	0.0219
ATTAGGCA	0.00576
CAGCACCA	0.277
TCCCCAAA	0.226
AGCTAATA	0.0193
ATGGAAGA	-0.0302
CGGCTCAA	0.00705
ATAGAGGG	0.137
CATTCCCC	-0.0585
CTTTACTC	-0.104
GAATGGCC	-0.116
CTGGACGC	0.412
CTTTCTAC	0.0892
ATATTTAA	0.111
CTGGTGCA	0.216
GCAGGAAC	-0.0184
ATAGGCTG	-0.0658
GGTGGGGA	0.345
CTCACACA	0.1

Sequence	PBM E-score
ACGCTGCG	0.086
ATAGCCAG	0.0137
AGGCCGCG	0.0497
ATTTTACC	0.0326
AAAGCCCA	-0.0697
AAGAAACC	0.0595
GATTCGCC	0.0655
GTCAGGAA	0.104
GCACGCCA	-0.0682
CCCAAATC	0.238
ACGGGGTA	0.129
GTATTTAA	0.117
CGGAACCG	0.18
GGGAACGA	-0.0791
GTCCTAAA	0.21
AATACAGT	-0.0143
CAGAACCC	0.208
CTGGCAGC	0.386
CATGCCTC	-0.101
GGCTGCTA	0.318
AGTCCGTG	-0.0968
ACCACTGA	0.0982
CCTTCCCA	0.122
ACCTCCAT	-0.24
CCAAGGTC	-0.0561

Sequence	PBM E-score
ATTCCAAT	0.299
GAGAACCC	-0.162
ACCCCTGA	0.0403
CGGTGCAC	-0.105
CACGGTAA	-0.233
CCAACCAA	0.0612
GTCAAAAA	0.144
CCGGCTGA	-0.138
ATCCGGAT	0.286
CAAGAAGC	0.24
AAGAGGAT	0.0595
ACAAAGCT	0.0432
GGACGCCC	0.441
CCTTCTAC	0.0671
CGCCTGCA	-0.117
AGCGGGCA	-0.156
CAGGCAGG	-0.143
AACAGGAC	0.162
CGAGCCTC	-0.0914
CGCAGCGA	0.22
GCTAGCCA	-0.232
AGCATCTA	0.319
AAAAGAAG	0.309
AGAATCCT	0.252
CCTCGGTC	-0.223

Sequence	PBM E-score
GCGGCGCC	0.324
GTTCCAGA	0.257
GAACCGGA	0.183
CTTGGTGC	0.116
ACTTCCCC	0.0219
AGCCCAGA	0.0713
AACCAGTG	-0.195
AGTTATTC	0.0537
CCTATAGA	0.286
CAGCTGGG	-0.0114
CGCAATTC	0.0283
AATGGACG	0.143
ATGGATGC	0.389
AGGCTCCC	0.24
CTGGCGCA	-0.119
CTCTTCAA	0.00436
CTATATTA	0.307
GAGGTGCC	0.281
CTGCTTCC	0.177
CGATGCCA	0.156
ACCACTAT	0.356
CAGACGCC	0.329
CCCGCTTA	0.161
ATCCAATC	0.13
CGGAAGCC	0.451

Sequence	PBM E-score
GAGAAGAA	0.0707
CTATAGAC	-0.109
GCGCCTGA	0.171
ATCGAGCG	-0.167
AAGAACCT	0.2
AATCTGGT	0.281
AGGAAGTC	0.337
CTGGATCA	-0.0687
GGCAGCTA	0.318
AATTGTTC	0.0249
AGCGTCTC	0.22
CGCAGCAG	0.0351
TACACAGA	-0.106
ACGCTGCC	0.339
GCTGCCTA	0.305
AGTCTCGC	-0.154
CTATGCTA	-0.075
CAGTGAGG	-0.176
GCTTACCA	-0.193
ATGAAGCC	0.145
ATGCTACG	0.0159
AAACCAGA	0.0613
